In PubChem BioAssay (NCATS):
Where “and” joins values, the source holds several entries; their conditions need not be identical. Identical values can stand only once. Inconclusive results are not listed. Calls of active or inactive are those of the source. The call rests on the fitted dose curve; in most records, active means well fitted curve in the direction sought with a large enough effect; inconclusive means small, poorly fitted or top-dose-only effect, or another doubt; inactive means no such curve, though single readings can be large; an effect the other way counts as inactive or inconclusive.

Tests used:
[1] = target: Cellular tumor antigen p53 (Homo sapiens) (UniProt P04637); assay: Primary qHTS for small molecule compounds that upregulate eGFP-tagged delta133p53alpha (in N-terminal) cells. (AID 2060322); conditions: NCI-H358 eGFP-delta133p53alpha fluorescence, 24 h; activation: hits give high values;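 further: cells pre-induced with doxycycline then dosed without doxycycline; series mostly up to about 56 µM; 0% = DMSO vehicle and 100% = reference activator; nearly all actives have a fitted effect of over 75% in size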
Summary of the method: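 NCI-H358 cells pre-induced 24 h with 10 ng/ml doxycycline for eGFP-delta133p53alpha, plated dox-free and exposed 24 h at 37C to titrated compounds. Fixed, Hoechst-stained; gated GFP peak intensity by laser scanning cytometry, normalized to DMSO (0%) and 57.5 uM 5-azacytidine (100%).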

[2] = target: Aldehyde dehydrogenase, mitochondrial (Homo sapiens) (UniProt P05091); assay: qHTS for Inhibitors of the Aldehyde Dehydrogenase Family (ALDH2) Primary screen (AID 2061308);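 further: plate controls were vehicle for no effect and reference inhibitor for full effect; nearly all actives have a fitted effect of over 55% in size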
[3] = target: Retinaldehyde dehydrogenase 3 (Homo sapiens) (UniProt P47895); assay: qHTS for Inhibitors of the Aldehyde Dehydrogenase Family (ALDH1A3) Primary screen (AID 2061315);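 further: plate controls were DMSO vehicle for no effect and reference inhibitor for full effect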

Chain of Cellular tumor antigen p53 (Homo sapiens) (P04637 whole entry, looked up): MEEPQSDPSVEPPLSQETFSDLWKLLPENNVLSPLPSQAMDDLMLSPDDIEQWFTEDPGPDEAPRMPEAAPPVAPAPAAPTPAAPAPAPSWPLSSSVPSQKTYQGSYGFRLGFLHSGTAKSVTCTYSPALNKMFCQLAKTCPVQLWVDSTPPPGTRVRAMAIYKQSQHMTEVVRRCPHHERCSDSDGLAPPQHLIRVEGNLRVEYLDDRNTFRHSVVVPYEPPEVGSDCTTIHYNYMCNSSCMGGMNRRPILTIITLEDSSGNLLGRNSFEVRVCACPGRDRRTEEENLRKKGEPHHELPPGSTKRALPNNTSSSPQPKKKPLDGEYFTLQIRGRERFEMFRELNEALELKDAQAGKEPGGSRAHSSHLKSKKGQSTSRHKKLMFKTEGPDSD

C/C(=C\CO)CC/C=C(\C)C(=O)O[C@H]1[C@H](OC2OC=C(C(=O)O)C3CCC(C)(O)C23)O[C@H](CO)[C@@H](O)[C@@H]1O (some centres undefined)
inactive: activation [1] -22.3% | Potency [2] | Potency [3]

OC[C@H]1O[C@H](O[C@]2(CCl)O[C@H](CCl)[C@@H](O)[C@@H]2O)[C@H](O)[C@@H](O)[C@H]1Cl
inactive: activation [1] -5.86% and -10% | Potency [2] | Potency [3]

O=C1COC2(CCN(S(=O)(=O)c3ccc(-c4ccc5cccnc5c4)cc3)CC2)CN1C1CC1
inactive: activation [1] -15.7% | Potency [2] | Potency [3]
